# Laboratory results from PubChem BioAssay AID602478 (National Center for Advancing Translational Sciences (NCATS), 2012).
# Results filed as inconclusive are left out. Entries that show only a call come without a potency. Calls of active or inactive are those of the source. Calls come from the whole dose curve; as a rule, active = well fitted activation curve with a large enough effect; inconclusive = small, poorly fitted or top-dose-only effect; inactive = flat fitted curve, though single readings scatter.
# Biological target: Luciferin 4-monooxygenase (Photinus pyralis) (UniProt P08659)
# Sequence (P08659 whole entry, looked up): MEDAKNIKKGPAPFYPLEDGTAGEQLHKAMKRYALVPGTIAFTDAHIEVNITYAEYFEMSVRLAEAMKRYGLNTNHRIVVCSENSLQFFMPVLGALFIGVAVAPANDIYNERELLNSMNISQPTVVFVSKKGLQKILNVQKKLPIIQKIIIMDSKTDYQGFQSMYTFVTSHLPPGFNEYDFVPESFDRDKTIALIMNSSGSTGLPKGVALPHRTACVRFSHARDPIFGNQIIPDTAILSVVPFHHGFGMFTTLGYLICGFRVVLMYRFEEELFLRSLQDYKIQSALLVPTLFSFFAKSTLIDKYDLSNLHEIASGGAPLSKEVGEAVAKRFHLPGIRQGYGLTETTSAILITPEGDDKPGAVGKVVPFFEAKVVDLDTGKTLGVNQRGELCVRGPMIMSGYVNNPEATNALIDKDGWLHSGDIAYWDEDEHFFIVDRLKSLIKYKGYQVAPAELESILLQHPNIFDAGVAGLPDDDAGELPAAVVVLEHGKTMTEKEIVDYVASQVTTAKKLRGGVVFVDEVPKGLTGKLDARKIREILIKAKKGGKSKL
# Experiment: FLuc inhibitory activity for the follow-up compounds in a cell-based translational read-through assay (72 hour incubation)
# Settings: GripTite 293 FLucUGA read-through, luminescence; series mostly up to 38.3 µM
# Text: NCGC Assay Overview: Firefly (Photinus pyralis) luciferase is one of the most commonly used transcriptional reporters. It is considered one of the more dynamically responsive reporters - that is, responsive to changes in reporter transcription - as it requires no post-translational modifications and is enzymatically active directly after protein synthesis (Wood, 1998). With no endogenous expression in mammalian cells and without the requirement of external excitation, it offers very little background signal, thus generally providing excellent signal to background for most assays. Previous profiling work to determine the prevalence of compounds that affect FLuc enzymatic activity (PubChem AID 411) identified that ~3% of the MLSMR library (then at ~72K) inhibited FLuc (Auld et al., 2008). […] Of the compounds identified in this profile that inhibited FLuc, 151 compounds were selected for further analysis, in an effort to better understand their mode of inhibiting FLuc. The assay described here was to determine the activity of the compounds in a cell-based firefly luciferase reporter gene assay originally designed to identify compounds that enchanced translational read-through of a FLuc cDNA that contained a premature stop codon (Auld et al., 2009; Auld et al., 2010). Compounds that enhance translational read-through or compounds that stabilize FLuc intracellularly are identified as active compounds in the assay.
# NCGC Assay Protocol Summary: Reagents: Transient transfection of FlucUGA construct: TransFast Transfection Reagent (Promega #E2431); FLucUGA construct (refer to Auld et al., 2009) #GripTite 293 MSR Cell Line (Invitrogen #R795-07) #Complete growth media: DMEM (Invitrogen #11965), 10% HIFBS, 0.1mM MEM NEAA, 5mL/L pen-strep (of 5000U/mL stock), 600ug/mL Geneticin #Assay media: DMEM without phenol red (Invitrogen #21063), 5% charcoal-stripped HIFBS (Hyclone #SH30071.03), 0.1mM MEM NEAA In-house detection reagent: 300mM Tris-HCl, 300mM Trizma base, 300mM MgCl, 1% Triton-X100, 5mM DTT, 500uM Coenzyme A trilithium salt (Sigma #C3019),450uM ATP (Sigma #A7699), 1mM D-luciferin sodium salt monohydrate (Biosynth #L8240) Control compounds used were two known firefly luciferase inhibitors (3-(5-(3-chlorophenyl)-1,2,4-oxadiazol-3-yl)benzoic acid and 5-(2-fluorophenyl)-3-phenyl-1,2,4-oxadiazole), and DMSO. Assay Summary: Transient transfection of FlucUGA construct: Day 1: GripTite cells were plated in T175 flasks at a density of 1.75 x 10^7 cells/T175 flask in complete growth media without Geneticin and allowed to grow ON in a 37 degrees Celsius incubator. Day 2: Cells in T175 flask were transfected - with 10ug of DNA and 30uL Transfast in 12mL complete growth media without serum and without Geneticin for 4 hours at 37 degrees Celsius. After incubation, cells were trypsinized, spun down, and resuspended to a concentration of 3.3 x 10^5 cells/mL in assay media. 6uL of cells in assay buffer were dispensed at 2000cells/well (3.3 x 10^5 cells/mL) into Greiner solid-white TC-treated 1536-well plates using a Multidrop Combi (Thermo Fisher Scientific). Plates were incubated for one hour at 37 degree Celsius, 95% humidity, 5% CO2. These assay plates were then treated with 23nL of compound or DMSO using a Kalypsys pin tool, which allows for delivery of a 12-point titration of each compound to the assay plate, with a final compound concentration ranging from approximately ~38uM to 0.2nM. Assay plates were then incubated for 72 hours. After incubation, plates were washed three times with DPBS (7uL/well). After the third wash, 6uL of DPBS was added to each well. 3uL of 3X luciferase detection reagent was then added to each well using a flying reagent dispenser (FRD). After a 15 minute incubation to allow for cell lysis, luciferase activity was measured using a ViewLux CCD imager (PerkinElmer), with an average exposure time of 2-12 seconds.
row,SMILES,Potency
1,Cc1ccc(NS(=O)(=O)c2ccc(Cl)c(C(=O)Nc3cccc(C(=O)O)c3)c2)cc1,inactive
2,Cc1ccc(C(=O)O/N=C(\N)c2ccccn2)cc1,2.25 µM (active)
3,COc1ccccc1C(=O)Nc1ccc(C(=O)O)cc1,inactive
4,Cc1ccc(C(=O)Nc2cccc(C(=O)O)c2)cc1S(=O)(=O)N1CCCCC1,3.18 µM (active)
5,O=C(O)c1ccc(NC(=O)c2cc(S(=O)(=O)N3CCCCC3)c(Cl)cc2Cl)cc1,inactive
6,Nc1ccc2nc(-c3ccccc3)sc2c1,1.13 µM (active)
7,CC(C)(C)NC(=O)c1ccccc1-c1nc2ccccc2s1,inactive
8,CC(C)CC(=O)Nc1cccc(C(=O)Nc2ccccc2C(=O)O)c1,inactive
9,Cc1ccc2sc(-c3ccc(NC(=O)c4cc(-n5cnnc5)ccc4Cl)cc3)nc2c1,14.2 µM (active)
10,COc1ccc2nc(NC(=O)c3ccco3)sc2c1,0.634 µM (active)
11,COc1cc(OC)cc(C(=O)Nc2ccccc2-c2nc3ccccc3s2)c1,inactive
12,O=C(O)c1cccc(NC(=O)c2cccc(NC(=O)C3CCCO3)c2)c1 (stereo not given),inactive
13,COc1ccc2nc(NC(=O)c3cnccn3)sc2c1,3.56 µM (active)
14,COc1ccc(-c2cccc(C(=O)Nc3cccc(C(=O)O)c3)c2)cc1,12.6 µM (active)
15,CC(C)C(=O)Nc1cccc(C(=O)Nc2ccccc2C(=O)O)c1,inactive
16,COc1ccc(C(=O)Nc2ccccc2-c2nc3ccccc3s2)c(OC)c1,inactive
17,Nc1ccc(-c2nc3cc(N)ccc3s2)cc1,22.5 µM (active)
18,COc1c(C)cccc1C(=O)Nc1ccc(-c2nc3ccccc3s2)c(Cl)c1,inactive
19,O=C(O)c1cccc(NC(=O)c2cccc(S(=O)(=O)N3CCc4ccccc4C3)c2)c1,inactive
20,O=C(Nc1ccccc1C(=O)O)c1cc(S(=O)(=O)Nc2ccccc2)ccc1Cl,inactive

row,SMILES,Potency
1,O=C(Nc1ccccc1C(=O)O)c1ccc(NC(=O)C2CCCCC2)cc1,inactive
2,COc1ccc2nc(NC(=O)c3cccc(S(=O)(=O)N4CCOCC4)c3)sc2c1,inactive
3,COc1ccccc1C(=O)Nc1ccc(C(=O)Nc2ccccc2C(=O)O)cc1,inactive
4,O=C(O)c1cccc(NC(=O)c2cccc(S(=O)(=O)Nc3cccc(F)c3)c2)c1,inactive
5,O=C(Nc1ccccc1C(=O)O)c1cccc(C(=O)Nc2ccccc2C(=O)O)c1,inactive
6,COc1ccc(C(=O)Nc2cccc(C(=O)O)c2)cc1S(=O)(=O)N1CCCC1,inactive
7,Cc1ccc(S(=O)(=O)N2CCN(C(=O)c3ccccc3-c3nc4ccccc4s3)CC2)c(C)c1,inactive
8,O=C(O)c1ccc(NC(=O)c2cccc(NC(=O)c3cccs3)c2)cc1,inactive
9,O=C(O)c1cccc(NC(=O)c2ccc(Cl)c(S(=O)(=O)N3CCCCCC3)c2)c1,0.283 µM (active)
10,Cc1c(NS(C)(=O)=O)cccc1-c1nc2ccccc2s1,inactive
11,COc1cccc(OC)c1C(=O)Nc1cccc(C(=O)Nc2cccc(C(=O)O)c2)c1,inactive
12,COc1ccc(-c2nc3ccccc3s2)cc1NC(=O)c1ccc(F)cc1,inactive
13,COc1ccc2nc(NC(=O)c3ccc(S(=O)(=O)N4CCCC(C)C4)cc3)sc2c1 (stereo not given),inactive
14,CC(=O)Nc1cccc(C(=O)Nc2ccccc2C(=O)O)c1,inactive
15,COc1ccc(NS(=O)(=O)c2cccc(C(=O)Nc3ccccc3C(=O)O)c2)cc1,inactive
16,CC(=O)Nc1cccc(-c2nc3ccccc3s2)c1C,inactive
17,Cc1cccc(C(=O)Nc2ccccc2C(=O)Nc2ccc(C(=O)O)cc2)c1,inactive
18,Cc1ccc(C(=O)Nc2ccc(C(=O)O)cc2)cc1S(=O)(=O)Nc1ccccc1,inactive
19,COc1ccc(Br)cc1C(=O)Nc1ccc(C(=O)O)cc1,inactive
20,COc1cc(OC)cc(C(=O)Nc2ccc(-c3nc4ccccc4s3)c(C)c2)c1,inactive
